The values that follow come from PubChem BioAssay.

Activity calls are given as the source filed them.

The target of one test is Albumin (Bos taurus) (UniProt P02769). Put plainly: compounds binding labelled BSA control protein – biochemical, small-molecule microarray, Alexa647 label, 635/667 nm fluorescence, artefact control for SMM control protein annotation, profiling panel (AID 1118).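 Also: score merges 667 nm emission intensity and signal-to-noise per printed compound spot.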 Particulars: BSA-A647 binding, fluorescence 635 nm, higher = more signal.
Test [1] is described as follows: probe aXIP binding to arrayed compounds – biochemical, NeuroSMM set, 635/667 nm fluorescence, primary screen (AID 1119).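 Also: probe is the protein aXip251-270 applied at 1 µg/mL to compound-printed slides; binding of probe to printed compounds measured as 667 nm fluorescence plus signal to noise.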 Conditions: small-molecule microarray, higher = more signal, called active from +8 up or from −8 down.
Test [2] can be described thus: probe aNOTCH3 binding on compound microarray – biochemical, small-molecule microarray, 635/667 nm fluorescence, primary screen (AID 1120).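 Also: probe is a biotin-tagged antibody raised against NOTCH3 rather than NOTCH3 protein; score merges spot fluorescence near 667 nm with spot signal to noise.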 Conditions: higher = more signal.
Test [3] in a line: probe aNOTCH2 binding on compound microarray – biochemical, small-molecule microarray, 635/667 nm fluorescence, primary screen (AID 1121).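 Also: score merges feature fluorescence read at 667 nm with its signal to noise.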 Conditions: higher = more signal.
For test [4], the target named is Carbonic anhydrase 2 (Homo sapiens) (UniProt P00918). Put plainly: compounds binding carbonic anhydrase 2 – biochemical, small-molecule microarray, Alexa647-labelled CAII, profiling panel (AID 1122). Conditions: CAII-A647 binding fluorescence, higher = more signal.
Test [5] is described as follows: COS7 lysate on small-molecule microarray, probe aHis, 635 nm (AID 1123).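 Also: z-score combines 667nm fluorescence intensity with signal-to-noise per printed compound spot.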 Conditions: COS7 cell lysate, fluorescence, higher = more signal.
Test [6] is described as follows: probe aLAP1 signal on lysate-treated microarray – cell lysate, small-molecule microarray, COS7 lysate, primary screen (AID 1124).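 Also: lysate comes from COS7 cells expressing LAP1 and is applied at 0.3 µg/mL; score merges spot fluorescence near 667 nm with signal-to-noise over triplicate slides.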 Conditions: probe aLAP1, fluorescence, higher = more signal.
The subject of a further test is Sam68 (KHDRBS1). Put plainly: compounds binding KHDRBS1 protein – biochemical, small-molecule microarray, 635 nm fluorescence, primary screen (AID 1125).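 Also: score merges 667 nm channel intensity with signal to noise over triplicate slides.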 Particulars: higher = more signal.
Test [7] has as its system Chordin-like protein 2 (CHRDL2). As to the kind of experiment: compounds binding chordin-like 2 – biochemical, small-molecule microarray, 635 nm fluorescence, primary screen (AID 1126).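 Also: printed compound slides probed with Chrdl2 protein at 4 µg/mL for 1 h at 4 C; score merges 667 nm emission intensity with signal to noise over three replicate slides.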 Particulars: fluorescence 635 nm, higher = more signal.
Test [8] has as its target Concanavalin-A (Canavalia ensiformis) (UniProt P02866). Put plainly: compounds binding concanavalin A lectin – biochemical, small-molecule microarray, Alexa647 label, 635 nm, artefact control for SMM control protein annotation, primary screen (AID 1127).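 Also: z combines 667 nm emission intensity with signal-to-noise across three replicate slides.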 Conditions: ConA-A647 binding fluorescence, higher = more signal.

Sequence of Albumin (Bos taurus) (P02769 whole entry, looked up): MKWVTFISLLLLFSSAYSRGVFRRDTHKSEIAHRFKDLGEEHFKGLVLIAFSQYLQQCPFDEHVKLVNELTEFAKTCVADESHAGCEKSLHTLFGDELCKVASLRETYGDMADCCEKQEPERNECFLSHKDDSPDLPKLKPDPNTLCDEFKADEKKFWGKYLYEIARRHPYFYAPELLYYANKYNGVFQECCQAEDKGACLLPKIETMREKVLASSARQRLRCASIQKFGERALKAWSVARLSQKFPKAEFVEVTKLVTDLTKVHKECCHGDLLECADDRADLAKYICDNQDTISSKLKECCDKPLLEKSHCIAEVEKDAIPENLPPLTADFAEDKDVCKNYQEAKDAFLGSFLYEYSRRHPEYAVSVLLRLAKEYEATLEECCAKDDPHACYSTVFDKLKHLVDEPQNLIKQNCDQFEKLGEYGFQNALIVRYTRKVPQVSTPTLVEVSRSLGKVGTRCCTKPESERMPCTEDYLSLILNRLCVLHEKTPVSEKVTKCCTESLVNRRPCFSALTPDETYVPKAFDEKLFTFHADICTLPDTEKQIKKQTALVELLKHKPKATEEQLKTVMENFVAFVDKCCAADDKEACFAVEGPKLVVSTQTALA
Sequence of Concanavalin-A (Canavalia ensiformis) (P02866 whole entry, looked up): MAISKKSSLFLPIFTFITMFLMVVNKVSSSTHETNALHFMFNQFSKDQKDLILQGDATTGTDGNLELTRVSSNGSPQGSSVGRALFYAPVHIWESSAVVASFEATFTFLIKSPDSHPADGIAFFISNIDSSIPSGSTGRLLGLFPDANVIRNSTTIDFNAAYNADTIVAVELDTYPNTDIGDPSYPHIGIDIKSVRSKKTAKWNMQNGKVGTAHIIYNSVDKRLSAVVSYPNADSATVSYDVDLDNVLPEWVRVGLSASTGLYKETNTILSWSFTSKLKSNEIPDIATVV

For the compound `C[C@H]1Cc2c(COc3ccccc3)nc3c(c2CO1)CN(CCOc1ccccc1)CC3`, the composite z-score with Albumin (Bos taurus) is -0.16; in [2], 0.0282; in test [3], -0.0746; in test [4], 0.635; in [5], 1.14; in test [6] it was 0.282. Also, the composite z-score with Sam68 (KHDRBS1) turned out to be 1.32; in test [7] it was 0.522; in test [8], 1.08. For the same compound, the composite Z-score in test [1] was -0.711 (inactive).
As to `CC(CCN1CCc2nc(-c3ccccc3)c(-c3ccccc3)cc2C1)=NOC[C@@H](O)COCc1ccco1`, the composite z-score with Albumin (Bos taurus) is 0.148; in test [2] it was 0.062; in test [3], -0.153; in test [4], 0.0111; in [5], 0.197; in test [6], -0.202. The composite z-score in the test on Sam68 (KHDRBS1) worked out at 1.08; in [7], 1.03; in test [8], 0.501. Besides, in test [1], the composite Z-score is 0.0366 (inactive).
Take `CC(=O)Nc1ccc([C@@H]2N[C@H](C(=O)O)CC[C@H]2C)cc1`: the composite z-score is 0.0499 in the test with Albumin (Bos taurus); -0.132 in test [2]; -0.203 in test [3]; -0.172 in test [4]; -0.0725 in test [5]; 0.0356 in test [6]. The composite z-score with Sam68 (KHDRBS1) was found to be 0.22; in test [7] it was 0.65; in test [8], 0.36. In test [1], the composite Z-score is 0.237 (inactive).
`O=C1C=C[C@@H](O)[C@@H]2[C@@H]3C(=O)N(c4ccc(F)cc4F)C(=O)[C@@H]3CC[C@@H]12`: the composite z-score is 0.351 in the test with Albumin (Bos taurus); 0.0409 in test [2]; -0.0772 in test [3]; -0.0233 in test [4]; -0.303 in test [5]; -0.113 in [6]. Further, the composite z-score in the test on Sam68 (KHDRBS1) came to 0.157; in test [7] it was 0.717; in test [8], 0.753. Further, the composite Z-score in test [1] is 0.331 (inactive).
`COc1ccc(O[C@@H]2[C@H](O)CO[C@@H]2C=Cc2ccccc2)cc1`: the composite z-score is -0.0176 with Albumin (Bos taurus); -0.0343 in [2]; -0.115 in [3]; -0.053 in [4]; -0.39 in test [5]; 0.0909 in test [6]. Also, the composite z-score was determined as 0.0255 in the test with Sam68 (KHDRBS1), 0.211 in test [7] and 0.37 in [8]. Further, the composite Z-score in test [1] is 0.0831 (inactive).
As for `CCC=CCCC(OC(=O)c1ccc(Br)cc1)C1=CCCCC1=O` (stereo not given), the composite z-score with Albumin (Bos taurus) was 0.231; in test [2], 0.0836; in test [3], -0.102; in [4], 0.696; in test [5], 0.678; in test [6] it was 0.0079. Further, the composite z-score is 0.776 in the test with Sam68 (KHDRBS1), 1.02 in test [7] and -0.297 in [8]. For the same compound, in test [1], the composite Z-score was -0.0549 (inactive).
Turning to `CCOC(=O)NN=C1C[C@@H](O)[C@@H](O)[C@@H]2[C@@H]3C(=O)N(c4cccc(Oc5ccccc5)c4)C(=O)[C@@H]3CC[C@H]12`, the composite z-score in the test with Albumin (Bos taurus) was 0.52; in test [2], 0.0462; in test [3], -0.0753; in test [4] it was 0.503; in test [5] it was 0.858; in test [6] it was 0.0682. The composite z-score with Sam68 (KHDRBS1) amounted to 0.384; in test [7], 0.399; in [8], 0.854. For the same compound, the composite Z-score in [1] was -0.238 (inactive).
With `CCOC(=O)[C@H](Cc1ccccc1)NC(=O)CCC1CC(OC(=O)NCc2cccc3ccccc23)CC2(CCCC(COC(=O)NCC(c3ccccc3)c3ccccc3)O2)O1` (stereo not given in full), the composite z-score was 0.313 with Albumin (Bos taurus); 0.062 in test [2]; -0.169 in test [3]; 0.394 in test [4]; 0.468 in test [5]; -0.0448 in test [6]. For the same compound, the composite z-score amounted to 0.914 in the test with Sam68 (KHDRBS1), 0.203 in test [7] and 0.256 in test [8]. The composite Z-score in test [1] was 0.793 (inactive).
As to `CCOC(=O)[C@H](CC(C)C)NC(=O)CCC1CC(OC(=O)NCc2cccc3ccccc23)CC2(CCCC(COC(=O)NCc3cccc(C(F)(F)F)c3)O2)O1` (stereo not given in full), the composite z-score in the test with Albumin (Bos taurus) is -0.105; in test [2], -0.0113; in test [3] it was -0.146; in test [4], -0.0249; in test [5], 0.0261; in test [6], 0.127. Also, the composite z-score in the test with Sam68 (KHDRBS1) came out at 0.046; in test [7], 0.964; in [8] it was 0.139. Also, the composite Z-score in test [1] is 0.041 (inactive).
On to `COc1cccc([C@H]2Oc3ccc(OC)cc3C(=NO[C@@H]3O[C@H](COC(C)=O)[C@@H](OC(C)=O)[C@H](OC(C)=O)[C@H]3OC(C)=O)[C@@H]2O)c1`, for which the composite z-score was 0.0351 with Albumin (Bos taurus); -0.0598 in test [2]; -0.141 in test [3]; -0.403 in test [4]; 0.1 in [5]; 0.474 in [6]. The composite z-score with Sam68 (KHDRBS1) is 0.153; in test [7], -0.0174; in [8], -0.143. The composite Z-score in test [1] was 1.25 (inactive).
In the case of `CC(C)=CCCC(C)=CCON=C1C[C@@H](O)[C@@H](O)[C@@H]2[C@@H]3C(=O)N(C(C)(C)C)C(=O)[C@@H]3CC[C@@H]12`, the composite z-score with Albumin (Bos taurus) is 0.0038; in test [2], -0.127; in test [3] it was -0.0859; in test [4], -0.0211; in test [5] it was -0.13; in test [6], -0.0115. The composite z-score in the test with Sam68 (KHDRBS1) was 0.383; in test [7], 0.129; in [8], 0.411. Further, the composite Z-score in test [1] was -0.204 (inactive).
In the case of `CC1O[C@H]2C3=C(C(=O)[C@@H]4O[C@@H]4[C@H]3O)[C@@H]1C1[C@@H](C)OC=C3[C@H](O)C4O[C@@H]4C(=NOCc4ccccc4)[C@]312` (stereo not given in full), the composite z-score in the test with Albumin (Bos taurus) is -0.26; in test [2], -0.125; in test [3] it was -0.14; in [4], -0.279; in [5] it was 0.355; in test [6], -0.136. Besides, the composite z-score in the test on Sam68 (KHDRBS1) was -0.221; in [7], 0.0959; in [8], -0.207. Moreover, the composite Z-score in [1] is 0.0463 (inactive).
